This is a sample that favours compounds with a hit; in the whole collection about 4% have one here.
Wnt act = Wnt/beta-catenin pathway activators, primary screen, cell-based, plate reader, single point | Wnt/beta-catenin reporter cell assay, activator | activation, % at 9.35 µM | 1.2% of 300,000 active | AID 743398, 2014; in the data active means activation above about 30%, passing the limit was not always enough; inconclusive means no clear call, values can overlap the other calls;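 further: 0% = neutral control wells and 100% = positive control wells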
esBAF inh = Bmi1 luciferase reporter increase in mESCs, primary screen, esBAF inhibitor project, mouse ES cells, Bmi1 luciferase knock-in, single point. 24 h; 100% = twice the neutral-well signal. reporter increase, % at 12.5 µM. 2% of 350,000 active; in the data active means activation above about 40%; inconclusive means no clear call, values can overlap the other calls;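 further: 0% = median of the plate's neutral control wells and 100% = double that signal; a rise in the Bmi1 reporter signal indicates esBAF inhibition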
MITF act = activators of MITF-driven TRPM1 promoter reporter, primary screen, cell-based, SK-MEL-5, luciferase, single point. activation, % at 12.5 µM. 0.75% of 300,000 active. SK-MEL-5 TRPM1-promoter luciferase, 24 h; % of positive control, neutral wells = 0;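 active means mean activation of at least 80% with every replicate also reaching 80%; inconclusive means mean reaches 80% but some replicate falls short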;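 further: 0% = neutral control wells and 100% = parthenolide positive control wells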
EBV LMP1 NFkB = EBV LMP1-driven NF-kappaB luciferase reporter inhibitors, primary screen, cell-based, luminescence, single point. LMP1-induced NF-kappaB luciferase reporter cells. inhibition, % at 12.5 µM. 0.69% of 350,000 active. AID 504558, 2011; in the data active means inhibition above about 41%; inconclusive means no clear call, values can overlap the other calls;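 further: 0% = neutral control wells and 100% = reference inhibitor control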
TRPM1 prom inh = inhibitors of MITF-dependent TRPM1 promoter reporter, primary screen, cell-based, SK-MEL-5, single point, luciferase | SK-MEL-5 TRPM1 promoter luciferase, 24 h | inhibition, % at 12.5 µM | 0.83% of 330,000 active | AID 488899, 2010;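 active means mean inhibition across replicates of 60% or more, whatever share of single replicates reaches that level; inconclusive means some that reach 60%, reason not given; inactive means mean inhibition across replicates below 60%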
Statin myotox sup = suppressors of statin myotoxicity in C2C12 myotubes, primary screen, cell-based, single point, plate reader. C2C12 myotubes + simvastatin, ATP luminescence, 48 h; scaled: DMSO 0, geranylgeraniol control 100. rescue of ATP level, % at 7.49 µM. 0.78% of 330,000 active. AID 602340, 2012;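 active means mean ATP rescue above about 67%, or every replicate alone reaching that limit, limit read from the data, passing the limit was not always enough; inconclusive means no clear call, values can overlap the other calls; inactive means mean under the limit and some replicate under it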;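 further: myotubes were challenged with 10 µM simvastatin during compound exposure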
esBAF Ring1 qPCR = Ring1 mRNA increase in mouse ESCs, confirmation, esBAF inhibitor project, cell-based, mouse ESC, RT-qPCR, cherry-pick; shares compounds with esBAF inh; mouse ESC E14, Ring1 mRNA RT-qPCR fold change; fold change at 33 µM; 550 tested, under 10 active;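 active means Ring1 gene expression raised more than 2-fold over untreated cells in both replicates at either tested dose; inconclusive means only one replicate above 2-fold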;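 further: Ring1 transcript normalised to actin housekeeping signal by TaqMan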
Fgf4 repress = Fgf4 mRNA decrease in mouse ESCs, confirmation, esBAF inhibitor project, cell-based, mouse ESC, RT-qPCR, cherry-pick | 4% of 550 active | mouse ESC E14, Fgf4 mRNA qPCR fold change; stronger effect = lower value | Fgf4 expression fold change at 33 µM | shares compounds with esBAF inh;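 active means Fgf4 expression under 0.8 fold of control in both repeat measurements at one or both tested doses; inconclusive means under 0.8 fold in just a single repeat measurement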;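 further: Fgf4 transcript normalised to actin in duplex TaqMan qPCR; cells exposed to compound for 24 h before lysis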
esBAF Bmi1 qPCR = esBAF inhibition via Bmi1 de-repression, confirmation, cell-based, RT-qPCR, mouse ESC, single point, cherry-pick. shares compounds with esBAF inh. mouse ESE14 ES cells, Bmi1 mRNA qPCR fold; stronger effect = higher value. fold change at 33 µM. 550 tested, under 10 active. AID 743180, 2013;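 active means Bmi1 expression fold change above 6 at either tested concentration, seen in replicate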
A549 tox SP = A549 cell cytotoxicity, cytotoxicity control, plate reader, single point, cherry-pick; shares compounds with esBAF inh; cell viability change % (negative = cytotoxic), % at 25 µM, hits read low; 550 tested, under 10 active; AID 743188, 2013; call rule not given here
HepG2 tox SP = HepG2 cell cytotoxicity, cytotoxicity control, plate reader, single point, cherry-pick | shares compounds with esBAF inh | stronger effect = lower value | activity change, negative = inhibition, % at 25 µM | 4% of 550 active; in the data active means activity change below about -50%
HEK293 tox SP = HEK293 cell cytotoxicity, cytotoxicity control, plate reader, single point, cherry-pick | shares compounds with esBAF inh | activity change, negative = inhibition, % at 25 µM, hits read low | 3% of 550 active | AID 743190, 2013; in the data active means activity change below about -38%, passing the limit was not always enough
Active calls of the source: *; ? = inconclusive; / = no result shown.

SMILES	Wnt act	esBAF inh	MITF act	EBV LMP1 NFkB	TRPM1 prom inh	Statin myotox sup	esBAF Ring1 qPCR	Fgf4 repress	esBAF Bmi1 qPCR	A549 tox SP	HepG2 tox SP	HEK293 tox SP
O=C(CN1CCCC1)Nc1c2c(cc3c1CCC3)CCC2	0	/	1	8	-2	/	/	/	/	/	/	/
CC(C)c1onc(C(=O)N2CCN(c3ccccc3)CC2)c1[N+](=O)[O-]	-1	/	-2	2	-2	/	/	/	/	/	/	/
COc1ccc(F)cc1-c1cc(C(=O)Nc2cccnc2)[nH]n1	0	57*	/	/	/	-20	1.2	1	1.8	-9	-1	-13
Clc1ccccc1C=NNc1ccccn1	39*	98*	35	-39	-31	5	1.1	0.9	1.4	-15	-13	-5
CC(=O)Nc1ccc(NC(=O)c2c(C)nn(Cc3ccccc3)c2Cl)cc1	-1	5	-1	5	1	3	/	/	/	/	/	/
Cc1cccc(NC(=O)c2ccc(S(=O)(=O)N3CCCC3)cc2)c1C	-3	1	0	0	0	17	/	/	/	/	/	/
Oc1cccc(C=NNc2ccccn2)c1	0	76*	14	0	-12	6	0.96	0.92	1.7	1	-20	5
Nc1nc(SCc2ccccc2)sc1C(=O)N1CCCCC1	43*	60*	/	-7	/	7	1.2	0.92	1.5	-10	-7	-10
Cc1ccc2[nH]c(=O)c(CN(Cc3cccnc3)Cc3nnnn3CC3CCCO3)cc2c1 (configuration not stated)	1	/	-5	-16	6	/	/	/	/	/	/	/
CS(=O)(=O)N1CCN(c2nc3ccccc3s2)CC1	/	65*	67	-9	-55	16	1.1	1.1	1.1	-11	-16	-7
COc1cccc(O)c1CN1CCCC(C(=O)c2cccc(C(F)(F)F)c2)C1 (configuration not stated)	-2	-5	1	8	-3	-11	/	/	/	/	/	/
c1ccc2cc(C3CCCCC3)ncc2c1	25	76*	99*	-11	-90	2	1.3	?	1.5	2	-41	13
CCCCOc1ccc(C(=O)NCCc2ccccc2)cc1	14	22	26	-30	-27	-18	/	/	/	/	/	/
CC(C)(Oc1ccc(Cl)cc1)C(=O)NCc1ccncc1	-2	11	5	5	-8	3	/	/	/	/	/	/
Cn1ccc2c(-c3ccc(C(=O)O)cc3)cc3c(c21)C1CCC3C1 (configuration not stated)	-8	66*	/	/	/	-5	1.4	0.96	1.5	-7	-13	1
Cc1cccc(C)c1NC(=O)COC(=O)C1CC(=O)N(Cc2ccccc2)C1 (configuration not stated)	1	-4	-3	-10	5	-7	/	/	/	/	/	/
Cc1noc(C)c1S(=O)(=O)Nc1ccc2c(c1)C(=O)N([C@H](C)CO)C[C@H](C)[C@@H](CN(C)C(=O)c1ccncc1)OCCCC[C@@H](C)O2	/	3	/	/	/	/	/	/	/	/	/	/
COc1ccc(-c2cc3onc(-c4c(Cl)cccc4Cl)c3c(=O)n2C)cc1	6	35	20	-11	-19	9	/	/	/	/	/	/
